Data published in PubChem BioAssay AID488815 (Broad Institute, 2010).
Measured potencies and affinities stand elsewhere. Records with an inconclusive call do not appear. Activity calls are given as the source filed them. The rule behind the calls is not given here.

Target: CAAX prenyl protease 1 (Saccharomyces cerevisiae (strain ATCC 204508 / S288c)) (UniProt P47154)
Experiment: yeast CAAX protease Ste24 inhibition – biochemical, S. cerevisiae, plate reader, cherry-pick, dose response (AID 488815)

CAAX prenyl protease 1 (Saccharomyces cerevisiae (strain ATCC 204508 / S288c)), sequence (P47154 whole entry, looked up): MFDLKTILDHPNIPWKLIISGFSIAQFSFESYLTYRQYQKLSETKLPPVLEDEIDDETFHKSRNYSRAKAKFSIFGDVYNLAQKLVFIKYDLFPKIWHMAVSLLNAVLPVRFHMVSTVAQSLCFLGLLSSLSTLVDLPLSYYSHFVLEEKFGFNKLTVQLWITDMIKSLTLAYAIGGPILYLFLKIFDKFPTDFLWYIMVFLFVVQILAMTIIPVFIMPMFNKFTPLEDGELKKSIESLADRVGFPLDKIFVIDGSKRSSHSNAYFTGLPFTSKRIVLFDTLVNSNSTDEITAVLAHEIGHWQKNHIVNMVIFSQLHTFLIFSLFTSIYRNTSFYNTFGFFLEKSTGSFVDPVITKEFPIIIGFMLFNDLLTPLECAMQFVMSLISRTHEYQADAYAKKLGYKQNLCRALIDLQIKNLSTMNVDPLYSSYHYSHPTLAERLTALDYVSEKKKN

CN1CCN(Cc2c(C(=O)N/N=C/c3cccc(Br)c3)nnn2-c2nonc2N)CC1
outcome: inactive

CCn1cc(/C=C(\NC(=O)c2ccccc2F)C(=O)N2CCOCC2)c2ccccc21
outcome: inactive

CCn1c(COc2cccc(C)c2)nnc1SCC(=O)NC1CCCC1
outcome: inactive

Cc1ccc(C2(COC(=O)C(C)C)CO2)c(OC(=O)C(C)C)c1 (stereo not given)
outcome: inactive

CC(=O)c1c(C)oc2ccc(NS(=O)(=O)c3ccc(C(=O)O)cc3)cc12
outcome: inactive

C=C(C)C1(O)OC(=O)C=C1OC (stereo not given)
outcome: inactive

Cn1c(CN2CCOCC2)c(C#N)c2ccccc21
outcome: inactive

CC(C)C[C@H](NC(=O)c1nc[nH]c1C(=O)N1CCNCC1)C(=O)OCc1ccccc1
outcome: inactive

N#Cc1c(OCC(=O)c2ccccc2)nc2c(c1-c1ccco1)CCc1ccccc1-2
outcome: inactive

COc1ccc(C(C(=O)NC2CCCCC2)N(C(=O)c2snc(C(N)=O)c2N)c2ccc(OC)cc2OC)cc1 (stereo not given)
outcome: inactive

O=C(COC(=O)c1ccc(S(=O)(=O)N2CCCC2)cc1)NCc1ccccc1
outcome: inactive

Nc1nnnn1/N=C/c1ccccc1OCc1ccc(Cl)cc1Cl
outcome: inactive

C/C(CC(=O)NCc1ccco1)=N\NC(=O)c1ccc([N+](=O)[O-])cc1Cl
outcome: inactive

COc1ccc(Cl)cc1Nc1nc(C)nc2c1oc1ccccc12
outcome: inactive

COc1ccc(S(=O)(=O)NCC2CCCO2)cc1NC(=O)c1ccccc1F (stereo not given)
outcome: inactive

NS(=O)(=O)c1ccc(NC(=O)/C=C/c2cn(-c3ccccc3)nc2-c2cccc(Cl)c2)cc1
outcome: inactive

O=C1CN(C(=O)NCC(=O)N2CCCC2)c2ccccc2N1
outcome: inactive

CSc1ccc(C(=O)C2CCCN(C(=O)c3cccnc3SC)C2)cc1 (stereo not given)
outcome: inactive

Cc1nc(N2CCCCC2)c2c(C)c(C(=O)Nc3ccccc3C(F)(F)F)sc2n1
outcome: inactive

COc1cc(-c2nc3ccccn3c2/N=C/c2cc(OC)c(OC)c(OC)c2)ccc1O
outcome: inactive

CCOC(=O)c1cc(-c2ccccc2)sc1NC(=O)C(C)Sc1nnnn1C (stereo not given)
outcome: inactive

Cc1nc(-c2ccc(Cl)cc2)sc1C1(C)CC(c2ccccc2Br)=NO1 (stereo not given)
outcome: inactive

CCN(Cc1ccccc1)S(=O)(=O)c1ccc(C(=O)N(CCCN(C)C)c2nc3c(C)c(C)ccc3s2)cc1
outcome: inactive

CCCOc1ccccc1C(=O)NCCCC(=O)O
outcome: inactive

Cc1cc(Cl)c2oc(C(=O)N3CCN(C(=O)c4ccco4)CC3)c(C)c2c1
outcome: inactive

c1ccc(Nc2cccc(Nc3ccccc3)n2)cc1
outcome: inactive

O=C(Nc1ccc(F)cc1)Oc1ccccc1N1CCOCC1
outcome: inactive

CCCCCCCCNC(C)C(O)c1ccc(SC(C)C)cc1 (stereo not given)
outcome: inactive

Cc1cc(C(=O)N/N=C/c2c3ccccc3cc3ccccc23)n[nH]1
outcome: inactive

COc1ccc(-c2nc3ncccc3o2)cc1NC(=O)c1ccco1
outcome: inactive

O=C(c1cc(-c2ccccc2)nc2ccccc12)N1CCN(c2ccccn2)CC1
outcome: inactive

Cc1ccc(C(=O)c2c3ccccc3[n+]([O-])n2CCO)cc1
outcome: inactive

CC1(C)CC2CC(C)(CN2S(=O)(=O)c2ccc(N)cc2)C1 (stereo not given)
outcome: inactive

COc1ccc(C(CNC(=O)COc2cc(C)c(Cl)c(C)c2)N2CCCCC2)cc1 (stereo not given)
outcome: inactive

CCn1c(C)nc2c(=O)oc3ccccc3c21
outcome: inactive

COC(C/C=C/[C@H](O)[C@@H](C)OCc1ccccc1)OC
outcome: inactive

Cc1cc(C(=O)N[C@H](c2ccccc2)[C@@]2(C)C[C@@H]2[C@@H](C)C(=O)Nc2ccc3ccccc3c2)n(C)n1
outcome: inactive

CCN(C(=O)COC(=O)c1cc(-c2cccs2)nc2ccccc12)C1CCS(=O)(=O)C1 (stereo not given)
outcome: inactive

Cc1cc2cc(C(=O)N3CCc4c([nH]c5ccccc45)C3c3ccccn3)ccc2o1 (stereo not given)
outcome: inactive

O=C(C1CCC(=O)N(C2CC2)C1)N1CCN(c2ccccc2Cl)CC1 (stereo not given)
outcome: inactive
